KB-3-1 tox = kills parental KB-3-1 adenocarcinoma cells; Potency, µM (highest dose often 46.1 µM), most hits filed as cytotoxic; 1.4% of 400,000 active; AID 1347075; KB-3-1 viability, CellTiter-Glo ATP luminescence, 72 h; also: nearly all actives have a fitted effect of over 60% in size
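KB-3-1 cells, DMEM (no phenol red) + 10% FBS; compound by pin transfer, 72 h, 37 °C. Readout: CellTiter-Glo luminescence after 10 min. Data normalized, curve-fitted.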
MCF10A rerep = induces DNA re-replication in MCF 10a normal breast cells; MCF 10A DNA re-replication, Hoechst nuclear intensity, 48 h; Potency, µM (doses to about 46.1 µM), actives largely listed as activators; 2.9% of 350,000 active; AID 624296; also: nearly all actives have a fitted effect of over 50% in size
KB-V1 cytotox = kills drug-selected multidrug resistant KB-V1 cells. KB-V1 MDR cells viability, CellTiter-Glo, 72 h. Potency, µM (titrated, usually from 46.1 µM), usual class: cytotoxic. 3.4% of 400,000 active. AID 1347076; also: nearly all actives have a fitted effect of over 60% in size
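Luminescent ATP read-out (CellTiter-Glo, 10 min) measures survival of drug-selected KB-V1 MDR cells after 72 h, 37 degrees C compound exposure. Medium: phenol-red-free DMEM, 10% FBS. Values from fitted concentration-response curves.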
SW480 rerep = inducers of DNA re-replication in SW480 colon cancer cells; SW480 DNA re-replication, Hoechst DNA content imaging, 48 h; Potency, µM (titrated, usually from 46.1 µM), actives largely listed as activators; 1.8% of 340,000 active; also: nearly all actives have a fitted effect of over 55% in size
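First, 250 cells per well were seeded. Next, compound or vehicle (23 nL) was pinned in, plates sat 48 hr at 37 C. Finally Hoechst was added for 40 min before fluorescence scanning.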
PINK1 modulator = PINK1 expression modulation; Potency, µM (top dose mostly 76.6 µM), actives largely listed as activators; 0.2% of 410,000 active; PINK1 immunofluorescence, high-content cytometry, 24 h; AID 624263; active = well fitted activation curve with a large enough effect; inconclusive = small, poorly fitted or top-dose-only effect; cell line not stated here; also: nearly all actives have a fitted effect of over 65% in size
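Stable cell line, 250 cells/well, 12 h attachment; compounds pinned at 5 concentrations, 24 h; CCCP control. Fixed with nuclear dye, primary antibodies 12 h at 10 degrees C, secondary plus cell stain; laser-scanning cytometer read.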
Each line names hits and unclear results; the compound was inactive in the other large screens. Only some compounds are listed: those with a hit (about 6.7% of all), similar ones and a draw of the others. Unless noted, calls follow the shape of the dose curve; as a rule, active = well fitted curve in the direction sought with a large enough effect; inconclusive = small, poorly fitted or top-dose-only effect, or another doubt; inactive = no such curve, though single readings can be large; an effect the other way counts as inactive or inconclusive.

COC(=O)c1c(OCC2CCCN(C)C2)cc(=O)n2c1CCN(Cc1ccc(OC)c(O)c1)CC2 (configuration not stated)	none (no result: KB-3-1 tox, MCF10A rerep, KB-V1 cytotox, SW480 rerep)
O=C(Cn1ncc2c3ccccc3n(Cc3ccccc3F)c2c1=O)NCCCN1CCCC1=O	KB-3-1 tox 6.51µM, KB-V1 cytotox inconclusive
CCN1CCN(S(=O)(=O)c2ccc(S(=O)(=O)NC3CC3)cc2)CC1	SW480 rerep inconclusive
O=c1c2cc(Br)ccc2nc(-c2cccc(C(F)(F)F)c2)n1O	KB-3-1 tox 2.9µM, MCF10A rerep inconclusive, KB-V1 cytotox 2.3µM
Cc1ccccc1Cn1nc(C)c(NC(=O)C2c3ccccc3Oc3ccccc32)c1C	MCF10A rerep inconclusive, SW480 rerep inconclusive
O=C(COC(=O)C1(c2ccc(F)cc2)CCCC1)N1CCc2ccccc21	KB-V1 cytotox 21µM
Cc1nc(SC(C)C(=O)NCC2CCCO2)c2cc(-c3ccccc3)sc2n1 (configuration not stated)	KB-3-1 tox inconclusive, MCF10A rerep 11.6µM, KB-V1 cytotox inconclusive, SW480 rerep inconclusive
Cc1cc(C)c(NC(=O)CN2C(=O)C3(SCC(=O)N3c3ccc(F)cc3)c3ccccc32)c(C)c1 (configuration not stated)	KB-V1 cytotox 15µM (no result: MCF10A rerep, SW480 rerep)
COc1ccc(OC)c(C2=NOC(C(=O)Nc3cccnc3)C2)c1 (configuration not stated)	KB-V1 cytotox 23µM
CCOC(=O)C(N=Nc1nn[nH]n1)C(C)=O (configuration not stated)	none (no result: MCF10A rerep, SW480 rerep)
Cc1ccc(/C=C2/Sc3ccc(C(=O)NCc4ccccn4)cc3NC2=O)cc1	MCF10A rerep inconclusive, SW480 rerep inconclusive, PINK1 modulator 28µM
CCc1ccc(-c2nc3c(c(SCc4ccccc4)n2)Cc2c(CO)cnc(C)c2O3)cc1	none (no result: MCF10A rerep, SW480 rerep)
CC(=Nc1ccccc1)C1=C(O)C(Cc2cccc(F)c2)NC1=O (configuration not stated)	KB-3-1 tox inconclusive, KB-V1 cytotox 1.2µM (no result: MCF10A rerep, SW480 rerep)
COc1ccc(NC(=O)CSc2nnc(Cc3cccn3C)n2CCc2ccccc2)c(OC)c1	MCF10A rerep inconclusive, KB-V1 cytotox 3.26µM
Cc1ccc(Cl)cc1N1CCN(C(=O)COc2ccc3c(c2)CCC3)CC1	KB-3-1 tox inconclusive, MCF10A rerep 13µM
O=C(c1csnn1)N1CCC2(CC1)CN(c1ccncc1)C2	none (no result: KB-3-1 tox, MCF10A rerep, KB-V1 cytotox, SW480 rerep)
CC(C)N=C(NC#N)SCc1ccc(F)cc1	KB-V1 cytotox inconclusive
Cc1ccccc1C(=O)N1CCc2c(cnc(C)c2CNC(=O)c2ccc3c(c2)OCO3)C1	none (no result: KB-3-1 tox, MCF10A rerep, KB-V1 cytotox, SW480 rerep)
CN(C)c1ncc2nc(CCc3ccccc3)c(=O)n(Cc3cccs3)c2n1	none (no result: KB-3-1 tox, MCF10A rerep, KB-V1 cytotox, SW480 rerep)
CCCn1c(CN(C)Cc2ccccc2)nc2c1c(=O)n(C)c(=O)n2C	KB-V1 cytotox inconclusive
Cc1ccc(SC2=NS(=O)(=O)c3ccccc32)c(C)c1	none (no result: MCF10A rerep, SW480 rerep)
Cc1nc2ncnn2c(N2CCN(C(c3ccccc3)c3ccccc3)CC2)c1C	MCF10A rerep inconclusive, KB-V1 cytotox 23.1µM
CCN1C(=O)c2cccc3c(S(=O)(=O)Nc4ccccc4OC)ccc1c23	KB-3-1 tox inconclusive, MCF10A rerep inconclusive, KB-V1 cytotox 16µM
Cc1cc(C(=O)COC(=O)c2cnccn2)c(C)n1-c1ccc(Br)cc1	KB-3-1 tox inconclusive, KB-V1 cytotox 14.6µM
COc1cccc(CNC(=O)CSc2ccc(-c3sc(-c4ccccc4)nc3C)nn2)c1	KB-V1 cytotox inconclusive (no result: MCF10A rerep, SW480 rerep)
CCN(CC)CCOc1ccc(-c2nc3cc(Cl)ccc3s2)cc1	MCF10A rerep 23.7µM, SW480 rerep 18.8µM (no result: KB-3-1 tox, KB-V1 cytotox, PINK1 modulator)
CCCc1ccc(C2C3=C(CC(C)(C)CC3=O)NC3=C2C(=O)c2ccccc23)cc1 (configuration not stated)	KB-3-1 tox inconclusive, KB-V1 cytotox 20.6µM
CCOC(=O)C1CCN(c2cc(C)nc3cc(-c4cccc(F)c4)nn23)CC1	MCF10A rerep 4.11µM, SW480 rerep inconclusive, PINK1 modulator inconclusive
COc1ccc(NC(=O)CSCC(=O)N(C)CC(=O)Nc2ccc(Cl)c(C(F)(F)F)c2)cc1	SW480 rerep inconclusive
Cc1nn(C(C)C(=O)NC2CCCCC2)c(=O)c2nn(-c3ccccc3)c(C)c12 (configuration not stated)	none
N=c1n(CCN2CCCCC2)c2ccccc2n1CC(=O)c1cccs1	KB-3-1 tox inconclusive, MCF10A rerep inconclusive, SW480 rerep 8.2µM

Screens deposited in PubChem by National Center for Advancing Translational Sciences (NCATS).
